The results in this text go back to PubChem BioAssay (Tox21).

SMILES strings stand for the structures. “And” between values parts separate entries of the source, which are not always exact repeats. Identical values can stand only once. Inconclusive results are not listed. Some structures have more than one record in an assay (separate samples or runs), and their calls can disagree. The source made the active and inactive calls. Unless noted, calls follow the shape of the dose curve; as a rule, active = well fitted curve in the direction sought with a large enough effect in the repeat runs; inconclusive = weak or mixed curves; inactive = no such curve, though single readings can be large; an effect the other way counts as inactive or inconclusive.

Experiment [1] can be described thus: qHTS assay to identify small molecule antagonists of the glucocorticoid receptor (GR) signaling pathway - cell viability counter screen (AID 720693). Also: nearly all actives have a fitted effect of over 55% in size. A general note: Quantitative high-throughput screening tests each substance at several concentrations.
Experiment [2] in a line: qHTS assay for identifying genotoxic compounds that show differential cytotoxicity against isogenic chicken DT40 cell lines with known DNA damage response pathways - wild type cell line (AID 743012). Also: nearly all actives have a fitted effect of over 60% in size. Also: potency is read from the fitted curve at half-maximal effect. The method in brief: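 Cells (DT40 wild type, 300/well) are treated with DMSO-dissolved compounds after a ~0.5 h pre-incubation and kept 40 h at 37 C/5% CO2. Viability is then measured by CellTiter-Glo luminescence following 30 min at room temperature.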

The nature of experiment [3]: qHTS assay for identifying genotoxic compounds that show differential cytotoxicity against isogenic chicken DT40 cell lines with known DNA damage response pathways - Rev3 mutant cell line (AID 743014). Also: nearly all actives have a fitted effect of over 55% in size. Also: potency is read from the fitted curve at half-maximal effect.
The nature of experiment [4]: qHTS assay for identifying genotoxic compounds that show differential cytotoxicity against isogenic chicken DT40 cell lines with known DNA damage response pathways - Rad54/Ku70 mutant cell line (AID 743015). Also: nearly all actives have a fitted effect of over 60% in size. Also: potency is read from the fitted curve at half-maximal effect.
Experiment [5] in a line: qHTS assay to identify small molecule antagonists of the androgen receptor (AR) signaling pathway - cell viability counter screen (AID 743033; also: nearly all actives have a fitted effect of over 45% in size; also: potency is read from the fitted curve at half-maximal effect).
The nature of experiment [6]: qHTS assay to identify small molecule antagonists of the androgen receptor (AR) signaling pathway using the MDA cell line - cell viability counter screen (AID 743041; also: nearly all actives have a fitted effect of over 45% in size; also: potency is read from the fitted curve at half-maximal effect). Put shortly:
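R1881-driven MDA-kb2 AR-luc cells, 3,000/well, were dosed with library compounds for 16 h; cell health came from CellTiter-Fluor fluorescence in the reporter wells.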

Experiment [7] in a line: qHTS assay to identify small molecule antagonists of the thyroid receptor (TR) signaling pathway - cell viability counter screen (AID 743064). Also: nearly all actives have a fitted effect of over 50% in size. Also: potency is read from the fitted curve at half-maximal effect. The method in brief: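 Viability of T3-stimulated (1 nM final) GH3.TRE-Luc cells is measured by CellTiter-Fluor fluorescence after 23.5 h compound exposure at 37 °C plus 30 min reagent incubation.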
Experiment [8] in a line: qHTS assay to identify small molecule antagonists of the thyroid receptor (TR) signaling pathway (AID 743065). Also: nearly all actives have a fitted effect of over 55% in size. Also: potency is read from the fitted curve at half-maximal effect. As to activity, negative = inhibition: series mostly up to about 70 µM. Put shortly: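 Antagonism measured as loss of luciferase signal in GH3 cells stably carrying a TRE-luciferase reporter, co-treated with compound and T3 (1 nM final) for 23.5 h at 37 C. Viability was read in the same well by CellTiter-Fluor.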
Experiment [9] relates to thyroid hormone receptor (rat, GH3 cells). The experiment in a line: qHTS assay to identify small molecule agonists of the thyroid receptor (TR) signaling pathway (AID 743066; calls by dose curve).
In experiment [10] the target is Estrogen receptor (Homo sapiens) (UniProt P03372). In words: qHTS assay to identify small molecule antagonists of the estrogen receptor alpha (ER-alpha) signaling pathway (AID 743069; active = well fitted curve in the direction sought with a large enough effect in the signal ratio in the repeat runs, not every such curve was filed as active; the % refers to the signal ratio). The method in brief: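 Compound effects are measured against 17beta-estradiol stimulation in HEK293 cells with a UAS-controlled beta-lactamase reporter for ER-alpha. Exposure lasts 18 hr at 37C; LiveBLAzer B/G FRET substrate follows for 2 hr at room temperature.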

Experiment [11] shares this target. In words: qHTS assay to identify small molecule agonists of the estrogen receptor alpha (ER-alpha) signaling pathway (AID 743075; calls by dose curve).
For experiment [12] the target is unchanged. In words: qHTS assay to identify small molecule agonists of the estrogen receptor alpha (ER-alpha) signaling pathway using the BG1 cell line (AID 743079). Also: nearly all actives have a fitted effect of over 20% in size.
The nature of experiment [13]: qHTS assay to identify small molecule antagonists of the estrogen receptor alpha (ER-alpha) signaling pathway using the BG1 cell line (AID 743080; calls by dose curve;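 also: BG1 cells stimulated with 17beta-estradiol alongside compound; series mostly up to about 70 µM; nearly all actives have a fitted effect of over 25% in size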). Put shortly:
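Readout is ONE-Glo luminescence, taken 30 min at room temperature after reagent addition, preceded by a CellTiter-Fluor viability read; BG1-Luc-4E2 cells had received compound and 17beta-estradiol for 21.5 h at 37 C.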

A short description of experiment [14]: qHTS assay to identify small molecule antagonists of the estrogen receptor alpha (ER-alpha) signaling pathway using the BG1 cell line - cell viability counter screen (AID 743081).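 Also: compound given together with 17beta-estradiol as the ER stimulus; nearly all actives have a fitted effect of over 45% in size.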 Also: potency is read from the fitted curve at half-maximal effect. As to activity change, negative = cytotoxicity: series mostly up to about 70 µM.
The target of experiment [15] is Aromatase (Homo sapiens) (UniProt P11511). In words: qHTS assay to identify aromatase inhibitors (AID 743083). Also: nearly all actives have a fitted effect of over 55% in size. Also: potency is read from the fitted curve at half-maximal effect. As to activity, negative = inhibition: series mostly up to about 70 µM.
Experiment [16] can be described thus: qHTS assay to identify small molecule antagonists of the estrogen receptor alpha (ER-alpha) signaling pathway - cell viability counter screen (AID 743074; calls by dose curve;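 also: HEK293 cells carrying ER-alpha-UAS-bla reporter stimulated with 17beta-estradiol; nearly all actives have a fitted effect of over 45% in size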; also: potency is read from the fitted curve at half-maximal effect).
The target of experiment [17] is Androgen receptor (Homo sapiens) (UniProt P10275). In words: qHTS assay to identify small molecule antagonists of the androgen receptor (AR) signaling pathway (AID 743035; active = well fitted inhibition curve with a large enough effect in the signal ratio in the repeat runs, not every such curve was filed as active; the % refers to the signal ratio; also: potency is read from the fitted curve at half-maximal effect). The method in brief: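 Antagonism is scored as loss of R1881-driven beta-lactamase reporter expression in HEK293 cells carrying the reporter under a UAS element, after 16 h co-treatment at 37C and a 2 h room-temperature FRET substrate read.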

The target is the same in experiment [18]. The experiment in a line: qHTS assay to identify small molecule agonists of the androgen receptor (AR) signaling pathway using the MDA cell line (AID 743040; also: nearly all actives have a fitted effect of over 20% in size; also: potency is read from the fitted curve at half-maximal effect). The method in brief:
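After a 5 h incubation at 37C and 0% CO2, MDA-kb2 reporter cells were dosed with compounds in DMSO and kept 16 h under the same conditions. Luciferase activity was then read as luminescence with ONE-Glo.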

Experiment [19] shares this target. In words: qHTS assay to identify small molecule antagonists of the androgen receptor (AR) signaling pathway using the MDA cell line (AID 743042; also: nearly all actives have a fitted effect of over 55% in size; also: potency is read from the fitted curve at half-maximal effect). The method in brief:
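Antagonist mode: compounds plus R1881 agonist added to MDA-kb2 AR-luc cells, incubated 16 h at 37C. Luciferase reporter luminescence quantified, with multiplexed CellTiter-Fluor readout for cell viability.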

The target is the same in experiment [20]. In words: qHTS assay to identify small molecule agonists of the androgen receptor (AR) signaling pathway (AID 743036; active = well fitted activation curve with a large enough effect in the signal ratio in the repeat runs, with a control signal flat, not every such curve was filed as active; the % refers to the signal ratio). The method in brief:
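Screening used 2,000 AR-bla HEK293 cells per well, treated 16 h at 37C with test compounds in DMSO alongside positive and DMSO-only controls; beta-lactamase activity was then read by LiveBLAzer B/G FRET fluorescence after 2 h at room temperature.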
% is scaled to controls: 0 for no effect and ±100 for the full control effect.

Aromatase (Homo sapiens), sequence (P11511 whole entry, looked up): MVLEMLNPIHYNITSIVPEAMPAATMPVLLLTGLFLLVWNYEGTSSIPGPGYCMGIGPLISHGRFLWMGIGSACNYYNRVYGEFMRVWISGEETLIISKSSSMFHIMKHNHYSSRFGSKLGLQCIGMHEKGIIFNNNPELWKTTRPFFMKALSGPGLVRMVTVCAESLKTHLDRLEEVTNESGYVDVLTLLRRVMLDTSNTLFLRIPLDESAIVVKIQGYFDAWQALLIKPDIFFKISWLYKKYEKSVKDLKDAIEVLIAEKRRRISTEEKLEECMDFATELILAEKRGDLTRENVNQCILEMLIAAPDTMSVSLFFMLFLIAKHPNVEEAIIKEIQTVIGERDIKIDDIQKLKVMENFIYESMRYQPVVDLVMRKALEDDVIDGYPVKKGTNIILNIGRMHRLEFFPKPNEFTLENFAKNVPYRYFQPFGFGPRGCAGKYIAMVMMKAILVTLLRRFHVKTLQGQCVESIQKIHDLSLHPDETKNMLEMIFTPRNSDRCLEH
Estrogen receptor (Homo sapiens), sequence (P03372 whole entry, looked up): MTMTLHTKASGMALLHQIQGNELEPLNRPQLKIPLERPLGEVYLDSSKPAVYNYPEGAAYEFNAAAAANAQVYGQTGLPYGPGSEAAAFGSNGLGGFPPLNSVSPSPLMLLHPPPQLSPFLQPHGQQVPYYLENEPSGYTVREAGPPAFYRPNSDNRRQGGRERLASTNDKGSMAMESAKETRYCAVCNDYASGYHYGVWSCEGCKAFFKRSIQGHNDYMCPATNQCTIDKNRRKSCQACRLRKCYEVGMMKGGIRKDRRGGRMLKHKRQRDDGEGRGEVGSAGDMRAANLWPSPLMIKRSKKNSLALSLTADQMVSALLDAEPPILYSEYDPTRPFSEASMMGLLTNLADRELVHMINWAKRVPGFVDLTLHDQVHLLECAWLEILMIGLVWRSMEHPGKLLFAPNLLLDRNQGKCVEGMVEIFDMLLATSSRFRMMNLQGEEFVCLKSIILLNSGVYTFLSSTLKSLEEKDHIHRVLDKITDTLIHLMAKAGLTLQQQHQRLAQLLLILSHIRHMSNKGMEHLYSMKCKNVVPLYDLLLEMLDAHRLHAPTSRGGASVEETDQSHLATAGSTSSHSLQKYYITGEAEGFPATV
Androgen receptor (Homo sapiens), sequence (P10275 whole entry, looked up): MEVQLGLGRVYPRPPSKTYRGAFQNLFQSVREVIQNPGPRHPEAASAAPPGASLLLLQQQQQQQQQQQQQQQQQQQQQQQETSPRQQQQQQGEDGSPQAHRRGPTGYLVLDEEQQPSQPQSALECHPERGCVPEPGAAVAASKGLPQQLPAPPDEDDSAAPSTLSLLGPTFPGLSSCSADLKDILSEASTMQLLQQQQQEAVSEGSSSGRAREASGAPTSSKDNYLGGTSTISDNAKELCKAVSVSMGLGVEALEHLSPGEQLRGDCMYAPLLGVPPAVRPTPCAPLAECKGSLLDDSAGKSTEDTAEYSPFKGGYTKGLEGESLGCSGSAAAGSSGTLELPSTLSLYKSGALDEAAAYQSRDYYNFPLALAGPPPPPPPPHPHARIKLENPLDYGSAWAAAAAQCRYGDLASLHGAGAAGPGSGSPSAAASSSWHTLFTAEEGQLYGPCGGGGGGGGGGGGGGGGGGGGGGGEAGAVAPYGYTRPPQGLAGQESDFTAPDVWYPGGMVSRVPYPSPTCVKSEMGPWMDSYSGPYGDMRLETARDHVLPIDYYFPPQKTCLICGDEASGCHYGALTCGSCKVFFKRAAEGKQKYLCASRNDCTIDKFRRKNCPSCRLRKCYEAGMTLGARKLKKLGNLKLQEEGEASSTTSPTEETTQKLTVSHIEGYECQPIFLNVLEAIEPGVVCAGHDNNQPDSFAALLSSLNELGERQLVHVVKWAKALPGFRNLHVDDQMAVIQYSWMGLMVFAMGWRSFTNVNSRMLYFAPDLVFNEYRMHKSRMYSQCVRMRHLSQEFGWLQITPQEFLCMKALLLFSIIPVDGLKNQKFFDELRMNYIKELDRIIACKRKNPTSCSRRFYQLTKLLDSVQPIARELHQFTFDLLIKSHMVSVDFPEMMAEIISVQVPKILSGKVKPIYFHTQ

On to `CCO[Si](CCCCl)(OCC)OCC`, for which the Potency result in experiment [1], in experiment [2], in [3], in [4], in experiment [5] and in experiment [6] was “inactive” in each case. Moreover, the Potency entry in experiment [7], in experiment [8], in [9], in experiment [10], in experiment [11] and in [12] was “inactive” throughout. The Potency result in experiment [13], in experiment [14] and in [15] was “inactive” each time.

Consider `C=C(C)C(=O)OCCO`, for which the Potency entry in experiment [1], in experiment [2], in experiment [3], in experiment [4], in experiment [5] and in [6] was “inactive” in each case. Further, the Potency entry in experiment [7], in [8], in [9], in experiment [10], in experiment [16] and in [11] was “inactive” each time. Further, the Potency entry in experiment [12], in experiment [13], in [14] and in experiment [15] was “inactive” each time.

For `C/C(=C(\CCOP(=O)(O)O)SC(=O)c1ccccc1)N(C=O)Cc1cnc(C)nc1N`, the Potency result in experiment [1], in experiment [2], in [3], in [4], in experiment [5] and in experiment [17] was “inactive” each time. In addition, the Potency entry in experiment [6], in experiment [19], in experiment [7], in experiment [8], in experiment [9] and in experiment [10] was “inactive” throughout. Besides, the Potency result in experiment [16], in experiment [11], in experiment [12], in experiment [13], in experiment [14] and in [15] was “inactive” each time. For the same compound, the Potency in experiment [18] is 12.7 µM (active).

In the case of `Brc1c2ccccc2c(Br)c2ccccc12`, the viability change, negative = cytotoxic in [1] is -12.6% [at 7.04 µM] (inactive); in [6] it was 2.16% [at 8.47 µM] (inactive). Further, the activity change, negative = cytotoxicity is 2.6% [at 8.52 µM] (inactive) in experiment [2], 3.28% [at 8.55 µM] (inactive) in experiment [4], 0.327% [at 7.04 µM] (inactive) in [5] and 5.65% [at 8.47 µM] (inactive) in experiment [14]. Moreover, the activity, negative = cytotoxicity in [3] is 2.95% [at 8.53 µM] (inactive); in experiment [16] it was 9.03% [at 6.72 µM] (inactive). The activity change, negative = cytotoxic in experiment [7] is 6.61% [at 8.44 µM] (inactive). Further, the activity, negative = inhibition in experiment [8] is 5.77% [at 8.44 µM] (inactive); in [10], 17% [at 6.71 µM] (inactive). In addition, the activation in [9] is 0.426% [at 8.08 µM] (inactive); in experiment [12], -3.1% [at 8.47 µM] (inactive). The activity change, negative = inhibition in experiment [13] was -5.5% [at 8.47 µM] (inactive).

Consider `CCCCCCCCCc1ccc(OCCOCCO)cc1`, for which the Potency entry in experiment [1], in experiment [20], in [18] and in experiment [9] was “inactive” throughout. The Potency in experiment [2] was 2.37 µM (active) and 909 nM (active); in experiment [3] it was 3.76 µM (active) and 1.81 µM (active); in [4] it was 3.76 µM (active) and 1.81 µM (active); in experiment [5], 13.4 µM (active) and 8.17 µM (active); in experiment [17], 5.35 µM (active) and 4.6 µM (active); in [6], 11.1 µM (active) and 5.11 µM (active). The Potency in [19] is 4.73 µM (active) and 1.44 µM (active); in [7], 18.8 µM (active) and inactive; in experiment [8], 18.8 µM (active); in [16], 15.1 µM (active) and 16.3 µM (active); in experiment [14], 15 µM (active); in experiment [15] it was 22.8 µM (active).

In the case of `CNCCCN1c2ccccc2CCc2ccccc21`, the Potency entry in [1], in [5], in experiment [20], in [18], in experiment [6] and in [19] was “inactive” in each case. Further, the Potency entry in experiment [10], in experiment [16], in experiment [11], in experiment [12], in experiment [13] and in [14] was “inactive” each time. For the same compound, in [15], the Potency result is “inactive”. For the same compound, the Potency in experiment [2] was 4.52 µM (active); in [3] it was 16 µM (active); in experiment [4] it was 11.4 µM (active); in experiment [7], 8.04 µM (active); in [8] it was 12.7 µM (active).

Turning to `CC(C)(COC(=O)c1ccccc1)COC(=O)c1ccccc1`, the Potency entry in experiment [1], in [5], in experiment [6], in [7], in experiment [8] and in experiment [9] was “inactive” throughout. Moreover, the Potency result in [16], in experiment [14] and in [15] was “inactive” each time. The Potency in [2] was 54.5 µM (active); in experiment [3] it was 30.6 µM (active); in experiment [4], 48.6 µM (active).
